# Records with an inconclusive call do not appear. A call without a number means that no potency is given here. Calls of active or inactive are those of the source. Calls follow the shape of the dose curve; as a rule, active = well fitted activation curve with a large enough effect; inconclusive = small, poorly fitted or top-dose-only effect; inactive = no such curve, though single readings can be large or run the other way.
# Molecular target: Relaxin receptor 1 (Homo sapiens) (UniProt Q9HBX9)
# Test: qHTS Assay for Agonists of the Relaxin Receptor RXFP1: THP1 Hit Validation; also: nearly all actives have a fitted effect of over 60% in size
# Description: The relaxin hormone is involved in the variety of biological functions in normal tissues and diseases. The role of relaxin is well-established in female reproduction and parturition, mammary gland and endometrial development, maintenance of myometrial quiescence during pregnancy. Relaxin signaling through its G protein-coupled receptor (GPCR) RXFP1 results in ECM remodeling through regulation of collagen deposition, cell invasiveness, proliferation and overall tissue homeostasis. […] Recombinant human relaxin (rhRlx) is currently being tested in clinical trials as a protective agent in congestive heart failure, in treating severe preeclampsia, and as an anti-fibrotic agent in systemic sclerosis.
# Upon relaxin binding RXFP1 activation leads to the activation of adenylate cyclase (AC) via Gs. cAMP will activate PKA, which phosphorylates many signaling proteins. Thus, detection of cAMP increase is an easy and reliable indication of relaxin receptor activation. […] RXFP1 activation was assayed by changes in cAMP levels as detected with a time-resolved fluorescence energy transfer (TR-FRET) cAMP detection kit. […]
# This is a cell-based assay for cAMP second messenger response to screen for agonists of the RXFP1 receptor. […] The cells were lysed and the cAMP levels were measured with a TR-FRET cAMP kit. […] The EC50 values were determined from concentration-response data modeled with the standard Hill equation […]
# Potency is read from the fitted curve at half-maximal effect.
# Relaxin receptor 1 (Homo sapiens), sequence (Q9HBX9 whole entry, looked up): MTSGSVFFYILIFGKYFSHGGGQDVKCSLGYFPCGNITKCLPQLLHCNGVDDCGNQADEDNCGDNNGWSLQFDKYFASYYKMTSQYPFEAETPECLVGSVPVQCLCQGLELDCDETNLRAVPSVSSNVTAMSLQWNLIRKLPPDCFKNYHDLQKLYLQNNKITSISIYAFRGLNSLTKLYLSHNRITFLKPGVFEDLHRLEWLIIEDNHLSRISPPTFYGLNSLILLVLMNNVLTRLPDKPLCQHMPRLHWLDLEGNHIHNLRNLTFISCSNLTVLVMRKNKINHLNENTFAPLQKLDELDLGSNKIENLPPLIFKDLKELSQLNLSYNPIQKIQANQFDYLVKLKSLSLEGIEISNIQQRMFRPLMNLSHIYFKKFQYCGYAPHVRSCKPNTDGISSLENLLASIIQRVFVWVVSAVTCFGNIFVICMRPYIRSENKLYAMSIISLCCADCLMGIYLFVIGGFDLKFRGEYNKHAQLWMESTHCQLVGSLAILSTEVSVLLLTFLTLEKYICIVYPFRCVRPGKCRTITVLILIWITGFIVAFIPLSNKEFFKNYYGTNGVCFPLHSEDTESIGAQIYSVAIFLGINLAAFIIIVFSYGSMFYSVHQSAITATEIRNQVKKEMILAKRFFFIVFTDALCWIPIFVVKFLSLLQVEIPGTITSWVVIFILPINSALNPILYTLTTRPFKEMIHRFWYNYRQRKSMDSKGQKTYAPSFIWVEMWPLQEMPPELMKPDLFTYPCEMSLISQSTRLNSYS
row,Compound,Potency
1,CCC(Oc1cc(Cl)ccc1Cl)C(=O)N1CCC2(CC1)OCCO2 (configuration not stated),inactive
2,O=c1[nH]c(O)c(N=Nc2ccc([N+](=O)[O-])cc2)c(=O)[nH]1,11 µM (active)

# Reference: PubChem BioAssay AID492949 (National Center for Advancing Translational Sciences (NCATS), 2010)
